PGC1a acetyl inh = modulators of PGC1a acetylation; inhibition, % at 15.6 µM; U2OS PGC1a acetylation, AlphaScreen anti-acetyl-lysine; with virally co-expressed GCN5 acetyltransferase; 350,000 compounds, 0.17% hits; AID 651687;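 active = every replicate shows inhibition of at least 40%; inconclusive = mean inhibition at least 40% but some replicate below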;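 note: 0% = neutral control wells and 100% = positive control wells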
PAX8 reporter = PAX8 transcriptional activity inhibition; RMG-I TPO-luciferase reporter, SteadyGlo, 24 h; AID 652154; inhibition, % at 12.6 µM; 360,000 compounds, 1.2% hits;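 active = mean replicate inhibition at least 60% with every replicate also reaching 60%; inconclusive = only one of the two criteria is met; inactive = mean below 60% and not all replicates reaching 60%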;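 note: luciferase light reporting Pax8 driven TPO promoter activity; plate controls were median of neutral control wells for no effect and mitoxantrone controls for full effect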
EWS-Fli inh = EWS/Fli transcriptional activity inhibition; A673 NR0B1-luciferase reporter, viability-normalised; inhibition, % at 12.6 µM; 350,000 compounds, 0.67% hits; AID 651661;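 active = mean inhibition of at least 50% after viability correction, with every replicate also passing that limit; inconclusive = mean reaches 50% but only one of two replicates passes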;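 note: firefly luciferase signal divided by Alamar Blue viability fluorescence both relative to DMSO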
TRPM1 prom inh = reduces MITF-dependent TRPM1 promoter luciferase signal; SK-MEL-5 TRPM1 promoter luciferase, 24 h; 330,000 compounds, 0.83% hits; AID 488899; inhibition, % at 12.5 µM;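 active = mean inhibition across replicates of 60% or more, whatever share of single replicates reaches that level; inconclusive = some that reach 60%, reason not given; inactive = mean inhibition across replicates below 60%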
EBV LMP1 NFkB = inhibitors of Epstein-Barr LMP1-induced NF-kappaB reporter; LMP1-induced NF-kappaB luciferase reporter cells, luminescence; inhibition, % at 12.5 µM; 350,000 compounds, 0.69% hits; in the data active = inhibition above about 41%; inconclusive = no clear call, values can overlap the other calls;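 note: 0% = neutral control wells and 100% = reference inhibitor control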
LGR2 antag = inhibitors of bursicon-induced Drosophila LGR2 receptor cAMP signaling | HEK293 LGR2, CRE-luciferase, bursicon-stimulated, 4 h | inhibition, % at 9.99 µM | 380,000 compounds, 0.35% hits;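 active = drop in luminescence signal, shown as inhibition above about 50% in the replicate tests, limit read from the data, passing the limit was not always enough; inconclusive = probably only some replicates passing the limit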;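 note: agonist challenge used bursicon conditioned medium at about half maximal strength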
Active calls of the source: *; u = inconclusive; x = no result given; ! = not confirmed by another sample. A selection: hits, their analogues and other compounds. The true share with any hit is near 2.2%.

SMILES	PGC1a acetyl inh	PAX8 reporter	EWS-Fli inh	TRPM1 prom inh	EBV LMP1 NFkB	LGR2 antag
CO[C@H]1CN(C)C(=O)c2cc(NC(C)=O)ccc2OC[C@H](C)N(C(=O)Cc2cccnc2)C[C@H]1C	0.1	2.5	-3.7	x	x	6.9
COc1ccc(NC(=O)NNS(=O)(=O)c2ccc(Br)cc2)cc1	x	4.6	x	-11.1	x	-7.5
N#Cc1cccc(-c2ccc([C@@H]3[C@H](CO)N4CCCCN(C(=O)Nc5cccc(F)c5)C[C@@H]34)cc2)c1	-25.9	34.8	26.2	x	x	96.3*
O=C1CC(c2ccco2)Cc2nc(Nc3nc(-c4ccccc4)c4ccccc4n3)ncc21 (configuration not stated)	-11.4	x	x	-4.7	77.2*	x
COCCOC(=O)N1C(=O)[C@@]2(c3ccccc31)[C@H](c1ccccc1OCCO)N1[C@H](c3ccccc3)[C@H](c3ccccc3)OC(=O)[C@H]1[C@@H]2C(=O)NC[C@H](O)c1ccccc1	x	109.2*	5.5	x	x	x
O=C(O)c1cccc(NC2=C(Cl)C(=O)c3ccccc3C2=O)c1	12.0	-23.1	6.4	35.7	2.1	10.5
Cc1onc(C(=O)N2CCN(Cc3ccccc3)CC2)c1[N+](=O)[O-]	x	1.1	-1.1	7.0	-1.5	-3.8
CCCNC(=O)N(C)C[C@@H]1Oc2ncc(C#Cc3ccncc3)cc2C(=O)N([C@@H](C)CO)C[C@@H]1C	-6.2	x	-0.7	x	x	-32.3
CC(=O)Nc1cccc(-c2ccnc3c2CC(C)(C(=O)NCc2ccc(F)c(F)c2)O3)c1 (configuration not stated)	x	15.7	58.0*	x	x	-22.0
CCc1ccc(Nc2n[n+](-c3ccccc3)c(-c3ccc(N(CC)CC)cc3)s2)cc1	x	82.1*	26.9	68.2*	1.7	8.4
CCCCN1CC(COCc2ccccc2)Oc2cccc(OCCN3C(=O)[C@@H]4[C@H](C3=O)C3C=C[C@H]4C3)c2S1(=O)=O (some centres not stated)	-4.9	84.7*	19.8	10.8	9.7	x
Cc1ccc(C)c(C(=O)Cn2ncc(Cl)c(Cl)c2=O)c1	-484.9	x	x	74.6*	-98.1	-3.8
Cc1ccc(C)c(Nc2cc(C)nc(-c3ccccc3O)n2)c1	x	13.5	61.6*	42.2	14.5	3.9
c1csc(CNc2ccc3c(c2)OCCO3)c1	x	-28.5	10.1	-13.3	3.3	51.4*
COC(=O)N/N=C/c1ccc(-c2ccc(C)c(Cl)c2)o1	-3.7	-19.6	-41.1	-31.4	-10.8	-21.7
CC(C)C(=O)Nc1ccc2c(c1)C(=O)N(C)[C@@H]1CC[C@H](CC(=O)NCCCN(C)C)O[C@@H]1CO2	2.7	3.6	-9.2	x	x	2.0
COc1cc(OC)c2c(-c3cccc(-c4ccc(C(C)=O)cc4)c3)cc(=O)oc2c1	7.0	x	x	42.2	-0.7	x
COc1cccc(-c2ccc3c(c2)[C@H]2[C@H](CCN2S(=O)(=O)c2cccc(OC)c2)[C@@H](CO)N3)c1	-8.1	29.1	-5.8	x	x	14.2
O=C(O)c1ccc(N/N=C/c2ccc(OC(=O)c3ccccc3Cl)cc2)cc1	x	27.7	-53.9	12.5	25.0	57.6*
C=CCn1c(O)c(N=NC(=S)Nc2ccccc2C)c2cc(S(=O)(=O)N3CCOCC3)ccc21	-5.7	55.3	44.8	36.2	43.0*	13.6
CN1CCN(C(=O)C[C@H]2CC[C@H]3[C@@H](COC[C@H](O)CN3C(=O)Cc3ccccc3)O2)CC1	4.3	6.6	12.4	x	x	12.0
Cc1sc2ncnc(NCC3COc4ccccc4O3)c2c1C (configuration not stated)	x	22.1	x	31.9	48.6*	11.9
C[C@@H]1CN([C@@H](C)CO)C(=O)c2cc(NC(=O)C3CCCCC3)ccc2O[C@@H]1CN(C)CC1CCCCC1	-5.7	x	-9.0	x	x	-3.1
Cc1cc(NC(=O)c2cccc(COc3ccc(Br)cc3)c2)no1	-5.5	46.8	86.1*	10.1	43.5*	-42.9
Cc1cc2[nH]c3c(c[n+](C)c4ccccc34)c2cc1C	x	111.0*	82.5*	100.8*	-18.1	100.3*
SMILES	PGC1a acetyl inh	PAX8 reporter	EWS-Fli inh	TRPM1 prom inh	EBV LMP1 NFkB	LGR2 antag
COc1ccc2c3c(n(C)c2c1)[C@H](CO)N(Cc1ccncc1)CC31CN(C(=O)C2CCCC2)C1	x	-0.2	-3.1	x	x	1.5
COc1ccc(CCNC(=O)c2nnn(-c3ccccc3OC)c2N)cc1OC	-34.4	-10.6	x	-9.3	2.3	x
C[C@@H]1CN([C@H](C)CO)C(=O)c2cc(NC(=O)Cc3ccccc3)ccc2O[C@@H](C)CCCCO[C@H]1CN(C)C(=O)c1ccccc1	-7.6	6.9	4.6	x	x	6.2
COc1cccc(C#Cc2ccc([C@H]3[C@@H](CO)N(C(=O)C4CCCCC4)[C@H]3C#N)cc2)c1	1.0	78.3*	15.6	x	x	-7.5
COc1ccc(CCNC(=O)c2nnn(-c3ccc4c(c3)OCCO4)c2N)cc1OC	3.7	x	x	40.5	50.2*	x
CC(C)(C)c1ccc(C(=O)Nc2sc3c(c2C(=O)O)CCC3)cc1	5.3	80.2*	23.3	66.2*	26.7	39.4
COc1ccc(-n2ncc3c(N4CCC(C)CC4)ncnc32)cc1	-10.0	-19.7	47.8	x	35.5	u
O=C(O)C1CCCN1c1nc(-c2ccc(Cl)c(Cl)c2)cc(C(F)(F)F)n1 (configuration not stated)	x	77.4*	8.3	x	37.0	-7.7
C[C@H](CO)N1C[C@H](C)[C@@H](CN(C)C)Oc2ccc(NC(=O)Cn3cnnn3)cc2C1=O	6.9	-8.7	-8.9	x	x	21.2
COc1ccc(C(=O)c2cc([N+](=O)[O-])ccc2N2CCOCC2)cc1	x	105.0*	47.7	50.0	14.1	3.5
COc1cc(-c2noc(C)c2/C=C/c2ccc(N)cc2)cc(OC)c1OC	x	78.6*	57.4*	63.5*	0.6	-8.3
Cn1c(O)c(N=NC(=S)Nc2ccccc2F)c2cc(S(=O)(=O)N3CCOCC3)ccc21	x	53.0	27.4	30.8	38.8	-3.0
CCCC(=O)NC(c1ccc(Cl)cc1)c1ccc2cccnc2c1O (configuration not stated)	31.4	85.3*	45.5	74.7*	u	30.9
O=C([C@H]1[C@H](CO)[C@H]2Cn3c(cccc3=O)[C@@H]1N2C(=O)CC1CC1)N1CCc2ccccc2C1	6.7	x	-4.0	x	x	1.9
C[C@@H]1CN([C@@H](C)CO)C(=O)c2cc(NC(=O)Nc3ccc(C(F)(F)F)cc3)ccc2O[C@H]1CN(C)C(=O)Nc1ccc(C(F)(F)F)cc1	-15.5	91.7*	20.9	x	x	14.7
CCCOc1ccc(/C=N/Nc2ccccc2[N+](=O)[O-])c(O)c1	x	-111.4	23.1	56.7	24.5	x
C[C@H]1CN([C@@H](C)CO)C(=O)CCCn2nncc2CO[C@H]1CN(C)C(=O)Nc1ccc(F)cc1	5.2	-0.9	-3.2	x	x	10.1
C[C@@H]1CCCCO[C@H](CN(C)S(=O)(=O)c2cccs2)[C@H](C)CN([C@@H](C)CO)C(=O)c2cc(NC(=O)Nc3ccc(C(F)(F)F)cc3)ccc2O1	7.7	59.6	-1.4	x	x	5.7
C[C@@H]1CN([C@@H](C)CO)C(=O)c2cc(C#CC(C)(C)O)cnc2O[C@@H]1CN(C)C(=O)CN(C)C	-2.3	x	6.4	x	x	-25.1

Screens: PubChem BioAssay, Broad Institute
